Data reported in ChEMBL document CHEMBL3988442, “University of Dundee, Small-Polar-MMV Screening Library” (2021).
Screen size: about 53,000 compounds; about 900 (1.7%) showed an effect of 50% or more. For the sample, strong results were picked, then their nearest neighbours and some compounds at random.

System: Mycobacterium tuberculosis
Assay: Cornell - Phenotypic assay to identify agents that inhibit growth of Mycobacterium tuberculosis
Assay type: functional
Set-up: scale not given: direction of the effect not stated beside the values
Details: 10 mM as filed; unlikely as a test dose

Row | SMILES | Percent Effect [%]
1 | COCCOc1ccc(NC(=O)N(CCO)C2CC2)cn1 | 5.522
2 | CCc1cc(O)n2nc(C3CCN(C(=O)c4ccccn4)CC3)cc2n1 | 37.19
3 | CN(CCc1ncnn1-c1ccccc1Cl)C1CCS(=O)(=O)C1 (stereo unspecified) | -16.6
4 | CCC(C)NC(=O)Nc1cccc(OC)c1 (stereo unspecified) | -23.11
5 | Cc1c(Cl)cccc1S(=O)(=O)N1CCC2(CC1)OCCS2 | 53.55
6 | O=C(COCC1CC1)Nc1ncccc1O | -3.464
7 | O=C(COc1ccc2c(c1)CCC2)N1CCCC(n2cccn2)C1 (stereo unspecified) | -23.81
8 | Br.Cc1ccc(N(CC(=O)c2ccc(Br)cc2)C2=NCCCCC2)cc1 | 102.8
9 | Cc1cc(NC(=O)c2ccc(C)c(F)c2)[nH]n1 | 32.04
10 | CN(Cc1ccc(F)cc1)CC1(O)CCN(C(=O)c2cccs2)C1 (stereo unspecified) | -44.56
11 | CCCC1(CO)CCCN(c2ncnc3c2c(C)nn3C)C1 (stereo unspecified) | -13.93
12 | O=C1CN([C@@H]2CC[C@@H](NS(=O)(=O)c3ccccc3F)[C@H]2O)CCN1 | -3.18
13 | CC(C)N1CC2(CCCN(c3ccccn3)C2)CCC1=O (stereo unspecified) | 8.106
14 | Cc1csc(CNc2cccc(OCCN3CCCC3)c2)n1 | 34.79
15 | CN1CCOC(c2cncc(CCC(=O)N(C)C)n2)C1 (stereo unspecified) | -44.27
16 | CN1CCCC(c2cccc(CCC(N)=O)n2)C1 (stereo unspecified) | -6.826
17 | COCc1ncc(CN2CCC3(CCNC(=O)CC3)CC2)cn1 | 18.36
18 | COc1ccc(Cl)cc1S(=O)(=O)N(C)CC(=O)Nc1ccccc1 | 28.1
19 | COc1ccccc1CNC(=O)C1=NN(c2ccc(C)cc2)C(=O)CN1 | 59.16
20 | Cc1nccc(-c2cccc(NCC(=O)N3CCOCC3)c2)n1 | 9.914
21 | CCn1ncc(-c2cc(C(F)(F)F)nc(N3CCC(N)CC3)n2)c1C | 50.19
22 | CCc1noc(CN(CCC2CCCCC2)CC(N)=O)n1 | 4.193

Row | SMILES | Percent Effect [%]
23 | CC(C)c1nn(C)c(N(C)C)c1CNC1CCN(C2CC2)CC1.Cl | 42.5
24 | CC(=O)N1CCC(Cc2cnc(Nc3cc(C)on3)cn2)CC1 | -2.54
25 | CCOc1cc([C@@H]2N[C@H](c3nccs3)Cc3ccsc32)ccc1OC | 39.28
26 | NCCc1cccc(CN2CCN(c3cccc(Cl)c3)C(=O)C2)c1 | 12.48
27 | Cc1noc(C)c1C(=O)N[C@@H]1CCC[C@@H](Oc2ccccc2)[C@@H]1O | 50.47
28 | Cc1ccc(-c2cccc(N3CCC(NC4CCOCC4)CC3)c2)cc1 | 33.16
29 | O=S(=O)(NCCNc1cc(-n2cccc2)ncn1)c1cccs1 | 51.47
30 | CCc1sc(-c2nnc(CNCCn3cc(C)cn3)o2)cc1C | 69.26
31 | CN(Cc1cc2cc(F)ccc2[nH]1)c1cc(C2CCCNC2)ncn1 (stereo unspecified) | 13.11
32 | O=C(O)c1cnc(N2CCCC2)nc1COc1ccc(F)cc1 | 38.38
33 | CC(C)=CCN1C[C@@H]2CN(C(=O)c3ccc(CO)cc3)C[C@]2(C(=O)O)C1 | 22.99
34 | COc1ccccc1C1CC(=O)Nc2nc(N3CCCCC3)sc21 (stereo unspecified) | 102.8
35 | Cc1cccc(C2CCCCCN2Cc2cn(C)nc2C)c1 (stereo unspecified) | 15.03
36 | CNC(=O)c1cn[nH]c1C1CCN(Cc2ccccc2F)C1 (stereo unspecified) | -6.719
37 | N#Cc1nc(COc2ccc3c(c2)OCO3)oc1NC1CCCCC1 | 58.43
38 | CC(=O)c1ccc(N2CCN(C(=O)c3cc(C(C)C)nn3C)CC2)cc1 | 16.14
39 | CCS(=O)(=O)Nc1cnn(Cc2cccc(F)c2)c1 | 14.06
40 | Cc1n[nH]c(C)c1S(=O)(=O)N1CCC(Oc2cnccn2)CC1 | 6.999
41 | Cc1nc(C)n(CC2CCCN(Cc3cccnc3)C2)n1 (stereo unspecified) | 6.124
42 | Cc1ccc(S(=O)(=O)N(C)CC(N)=O)c(Cl)c1 | 18.08
43 | Cc1nn(C)c(C)c1CCn1cncc1-c1ccc2c(c1)CC(C)N2C.Cl (stereo unspecified) | 64.61
44 | Cc1cccc(CN2CCC(Cc3ccccc3F)CC2)n1 | 56.1

Row | SMILES | Percent Effect [%]
45 | Cc1ccccc1CN(C)CC(O)COCc1ccccc1Cl (stereo unspecified) | -1.891
46 | CO[C@@H]1CCN(C(=O)c2cc(C)on2)C[C@@H]1Cc1ccccc1 | -19.48
47 | Cc1cc(C(F)F)nn1C(C)C(=O)NCc1nccn1C (stereo unspecified) | -1.635
48 | Cc1ccc(C2CSCCN2C(=O)c2cccs2)o1 (stereo unspecified) | -1.514
49 | CCCc1cc(=O)[nH]c(SCc2ccccn2)n1 | -4.123
50 | COc1ccccc1N1CCC(CNCc2cccc(C#N)c2)C1 (stereo unspecified) | 33.02
51 | Cc1cc(NCc2cccc(C#N)c2)ccc1Br | 50.78
52 | Cc1cc(C)n(C2CN(Cc3noc(-c4ccccc4)n3)C2)n1 | 16.77
53 | CC(C)c1nnc(CN(C)Cc2ccccc2-c2ccccc2)o1 | 60.67
54 | Cc1noc(C)c1CNC(=O)C(C)Oc1ccccc1F (stereo unspecified) | -2.201
55 | COc1cccc(-c2cccc(N3CCC(N[C@@H]4CCOC4)CC3)c2)c1 | 39.62
56 | COCCn1ccc2c(NC(=O)C(C)C)cccc21 | 18.08
57 | Cc1ccc(Oc2cc(CN)ccn2)cc1C.Cl | -26.7
58 | Cc1cc(C)n(CC(=O)N2CCCCC2CCN(C)C)c(=O)n1 (stereo unspecified) | 19.58
59 | O=S(=O)(Nc1c(F)cccc1N1CCCC1)c1cncc(F)c1 | 35.26
60 | CCN1CCn2c(C)cnc2C12CCN(C(=O)c1cscn1)CC2.O=C(O)C(F)(F)F.O=C(O)C(F)(F)F | -12.15
61 | O=C(NCC1(O)COCCN(Cc2cccc(O)c2)C1)c1ccccn1 (stereo unspecified) | -47.38
62 | CCC[C@H]1CN(c2nc(CO)cs2)C[C@@H]1NC(=O)C1(COC)CC1 | 20.53
63 | Cc1noc([C@H]2C[C@H]3OCC[C@H]3N(Cc3ccc(F)cc3)C2)n1.O=C(O)C(F)(F)F | 52.79
64 | CS(=O)(=O)CCSc1n[nH]c(-c2ccc3c(c2)CCC3)n1 | 22.85
65 | N#Cc1cc2c(nc1O)CCCCC2 | -24.16
66 | Cc1ncsc1CN1C[C@@H]2COC[C@]2(C(=O)NCc2ccccn2)C1.O=C(O)C(F)(F)F.O=C(O)C(F)(F)F | 34.64

Row | SMILES | Percent Effect [%]
67 | O=S(=O)(NCCNc1cc(-n2cccn2)ncn1)c1cccs1 | -21.67
68 | Cn1cc(CNC2CCCOc3c(Cl)cccc32)cn1 (stereo unspecified) | 11.42
69 | CC(C)c1noc(CCC(=O)Nc2cc(F)ccc2F)n1 | -35.92
70 | O=C1CC(c2ccccc2C(F)(F)F)c2sc(N3CCOCC3)nc2N1 (stereo unspecified) | 43.16
71 | O=C(c1ccc(S(=O)(=O)N2CCSCC2)cc1)N1CCC(O)C1 (stereo unspecified) | 10.6
72 | CNc1cc(C)nc(-c2cc(NC3CCNCC3)nc3[nH]ccc23)n1 | 12.28
73 | Fc1cccc(CN2CCC(c3n[nH]c4ncccc34)CC2)c1F | 12.02
74 | CCS(=O)(=O)N1CCCCC1c1nc(CC(C)C)no1 (stereo unspecified) | 28.4
75 | Cc1ccc(NC(=O)CNc2ccccc2C(N)=O)c(C)c1 | -11.67
76 | c1cc2n(n1)CC(CNCc1ccc(OC3CCCCC3)nc1)CN2 (stereo unspecified) | 102.7
77 | COCC1CN(Cc2ccccn2)Cc2cn(C)nc21.O=C(O)C(F)(F)F.O=C(O)C(F)(F)F.O=C(O)C(F)(F)F (stereo unspecified) | 31.55
78 | CNc1nc2c(s1)C(c1c(Cl)cccc1Cl)CC(=O)N2 (stereo unspecified) | 107.9
79 | O=C(CC1CC1)NC[C@]12COC[C@H]1CN(c1ncccn1)C2.O=C(O)C(F)(F)F | 0.6787
80 | Cc1cc(NC(=O)CN2CCCC2Cn2nc(C)nc2C)on1 (stereo unspecified) | 9.67
81 | COc1cccc2cc(CNCc3ccc(N4CCCC4)nc3)oc12 | -14.56
82 | CNC(=O)C1CCCN1C(=O)NCCCc1cccc(F)c1 (stereo unspecified) | 3.774
83 | CS(=O)(=O)CCn1ccc(NC(=O)Cc2c[nH]c3ccccc23)n1 | 31.98
84 | COCCN1CCC(NCc2c(C(C)C)nn(C)c2N(C)C)CC1 | 39.85
85 | COc1ccc(NC(=O)Cn2nc(C)c(C)cc2=O)c(OC)c1 | 11.71
86 | FC(F)(F)c1cc(C2CCN(c3cnccn3)CC2)n2ccnc2n1 | 47.21
87 | Cn1cc(-c2ccc(C3CCCCN3Cc3cccnc3)cn2)cn1 (stereo unspecified) | 36.92
88 | Cn1cnc2c1CCN(CCS(=O)(=O)c1ccc(Cl)cc1)C2 | -6.56

Row | SMILES | Percent Effect [%]
89 | Cc1nc(-n2nc(-c3cccs3)cc2N)[nH]c(=O)c1C | 75.1
90 | c1ccc(CCN2CC(n3cccn3)C2)nc1 | -9.048
91 | CCN1CCCC(NC(=O)CCn2c(C(F)F)cc3cccnc32)C1 (stereo unspecified) | 6.84
92 | Cl.Cl.Clc1cccc(C[C@@H]2NCCC[C@@H]2Nc2ccccc2)c1 | 55.37
93 | O=C(Nc1ccccc1)[C@H]1C[C@@H]2CN(Cc3cccnc3)C[C@H]1O2 | 15.91
94 | COCC(C)NC(=O)NCCCc1cc(N)n(-c2ccccc2)n1 (stereo unspecified) | 4.106
95 | O=C(N1CCOCC1)[C@@]12CCO[C@@H]1CCN(C1CCCCC1)C2.O=C(O)C(F)(F)F | -10.99
96 | CC(C)COC(=O)N1CC(=O)N(Cc2ccc(Cl)cc2)CC(O)C1 (stereo unspecified) | -5.11
97 | Cc1nc(Cn2c3c(ccc2=O)CC(NC(N)=O)CC3)cs1 (stereo unspecified) | -11.16
98 | O=C(CNc1cc(-n2cnnn2)ccc1F)NCc1ccccc1 | 76.98
99 | CC(C)c1noc(CN(Cc2ccc(F)cc2)C2CC2)n1 | -14.54
100 | Cc1nc([C@@H]2C[C@@H]3CCN(C(=O)Cc4cccs4)C[C@H]3O2)no1 | 53.11
101 | CN(C)CCn1c(=O)oc2ccc(NC(=O)CC(C)(C)C)cc21 | 16.94
102 | CN(C)c1ccc(C(=O)NCCCc2ccccn2)cn1 | -1.76
103 | O=C1CN(C(=O)C2CN(c3ccccc3)CCO2)CCN1 (stereo unspecified) | 14.68
104 | Cc1cc2nc(C(C)C)cc(N3CCC(N(C)C)C3)n2n1 (stereo unspecified) | 32.15
105 | Cc1noc(CCCNC(=O)CNC(=O)c2cc3ccccc3[nH]2)n1 | 17.25
106 | Cc1ccc(C(=O)N2C[C@H]3CCC[C@@]3(COc3ccccn3)C2)nc1.O=C(O)C(F)(F)F.O=C(O)C(F)(F)F | 19.03
